“And” between values parts separate entries of the source, which are not always exact repeats. Identical values can stand only once. Out of some 5,500 compounds screened, about 2,000 (36%) were called active. Another 18% or so got no clear call; they are omitted. Rule as the data show it: active = normalized growth mostly below about 0.91 (no sharp cut-off); inconclusive = no clear call, values can overlap the other calls; inactive = mostly above about 0.92. This is one part of the list.
Test: chemical genetic growth profiling, strain panel (AID 1159580);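 also: tested at 20 µM; growth read once vehicle control cultures reached saturation at 30 °C; 1 = growth at the plate median or of vehicle wells; lower values mean less growth of the strain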
Details: S. cerevisiae deletion strains, growth OD

Measured: normalized growth

COc1ccc(C(CN(C)C)C2(O)CCCCC2)cc1 (stereo unspecified)
inactive: locus YAL013W, strain DEP1, hits give low values 1.01 | locus YAL021C, strain ccr4, hits give low values 0.976 | locus YAL026C, strain drs2, hits give low values 0.995 | locus YAL030W, strain snc1, hits give low values 0.988 | locus YBL061C, strain skt5, hits give low values 0.992 | locus YBR009C, strain hhf1, hits give low values 1.01 | locus YBR021W, strain FUR4, hits give low values 1.02 | locus YBR023C, strain chs3, hits give low values 1.01 | locus YBR171W, strain sec66, hits give low values 0.982 | locus YBR229C, strain ROT2, hits give low values 1.01 | locus YBR231C, strain swc5, hits give low values 1.03 | locus YBR279W, strain paf1, hits give low values 1.01 | locus YCL011C, strain gbp2, hits give low values 0.994 | locus YCL016C, strain dcc1, hits give low values 1.01 | locus YCL029C, strain bik1, hits give low values 0.979 | locus YCL069W, strain vba3, hits give low values 0.974 | locus YCR088W, strain abp1, hits give low values 0.99 | locus YDL005C, strain med2, hits give low values 0.978 | locus YDL035C, strain GPR1, hits give low values 1.02 | locus YDL040C, strain nat1, hits give low values 0.962 | locus YDL074C, strain BRE1, hits give low values 1.03 | locus YDL101C, strain DUN1, hits give low values 1.02 | locus YDL134C, strain PPH21, hits give low values 1.02 | locus YDL185W, strain tfp1, hits give low values 0.997 | locus YDL192W, strain arf1, hits give low values 0.991 | locus YDR001C, strain nth1, hits give low values 0.986 | locus YDR069C, strain doa4, hits give low values 0.973 | locus YDR101C, strain arx1, hits give low values 0.986 | locus YDR137W, strain rgp1, hits give low values 0.971 | locus YDR150W, strain NUM1, hits give low values 1.01 | locus YDR159W, strain sac3, hits give low values 0.974 | locus YDR162C, strain NBP2, hits give low values 0.985 | locus YDR195W, strain ref2 0.975 | locus YDR297W, strain sur2, hits give low values 0.994 | locus YDR318W, strain mcm21, hits give low values 0.996 | locus YDR334W, strain swr1, hits give low values 0.97 | locus YDR335W, strain msn5, hits give low values 0.996 | locus YDR388W, hits give low values 0.988 | locus YDR392W, strain spt3, hits give low values 0.985 | locus YDR502C, strain sam2, hits give low values 0.99 | locus YEL003W, strain gim4, hits give low values 0.976 | locus YEL037C, strain rad23, hits give low values 0.974 | locus YEL061C, strain CIN8 (second series), hits give low values 0.98 | locus YEL061C, strain CIN8, hits give low values 1.01 | locus YER015W, strain faa2, hits give low values 1.01 | locus YER016W, strain bim1, hits give low values 0.972 | locus YER110C, hits give low values 0.99 | locus YER111C, strain swi4, hits give low values 0.994 | locus YER155C, strain BEM2 (second series), hits give low values 0.962 | locus YER155C, strain BEM2, hits give low values 0.987 | locus YER167W, strain BCK2, hits give low values 1.01 | locus YFR010W, strain ubp6, hits give low values 0.987 | locus YGL078C, strain dbp3, hits give low values 0.989 | locus YGL086W, strain mad1, hits give low values 0.996 | locus YGL167C, strain pmr1, hits give low values 0.979 | locus YGL173C, strain kem1, hits give low values 0.987 | locus YGL227W, strain vid30, hits give low values 0.988 | locus YGL240W, strain doc1, hits give low values 0.992 | locus YGL248W, strain PDE1, hits give low values 1.01 | locus YGL253W, strain hxk2, hits give low values 0.999 | locus YGR078C, strain PAC10, hits give low values 1 | locus YGR135W, strain pre9, hits give low values 0.985 | locus YGR229C, strain SMI1, hits give low values 1.02 | locus YGR252W, strain gcn5, hits give low values 0.973 | locus YHR013C, strain ard1, hits give low values 0.932 | locus YHR027C, strain rpn1, hits give low values 0.987 | locus YHR030C, strain SLT2, hits give low values 1.01 and 1 | locus YHR079C, strain IRE1 (second series), hits give low values 0.99 | locus YHR079C, strain IRE1, hits give low values 1.01 | locus YHR094C, strain hxt1, hits give low values 0.997 | locus YHR129C, strain ARP1, hits give low values 1.01 | locus YHR142W, strain chs7, hits give low values 0.974 | locus YHR200W, strain rpn10, hits give low values 0.996 | locus YIL066C, strain RNR3, hits give low values 1.01 | locus YIL073C, strain SPO22, hits give low values 1.04 | locus YIL125W, strain kgd1, hits give low values 0.998 | locus YIR030C, strain dcg1, hits give low values 0.986 | locus YJL092W, strain hpr5, hits give low values 0.976 | locus YJL095W, strain BCK1 (second series), hits give low values 0.984 | locus YJL095W, strain BCK1, hits give low values 1.01 and 0.997 | locus YJL115W, strain asf1, hits give low values 0.958 | locus YJL129C, strain trk1, hits give low values 0.989 | locus YJL134W, strain LCB3, hits give low values 1.01 | locus YJL154C, strain vps35, hits give low values 0.974 | locus YJL164C, strain tpk1, hits give low values 1 | locus YJL166W, strain qcr8, hits give low values 0.971 | locus YJL168C, strain set2, hits give low values 0.997 | locus YJL187C, strain SWE1 (second series), hits give low values 1.01 | locus YJR043C, strain POL32, hits give low values 1 | locus YJR066W, strain TOR1, hits give low values 0.979 | locus YJR075W, strain HOC1, hits give low values 1.02

From PubChem BioAssay AID1159580 (chemical genetic matrix, 2015)
